Results as given in PubChem BioAssay (EPA / NIEHS).
Calls of active or inactive are those of the source. Rule for the calls: active = hit-call score of the fitted dose curve at least 0.9, where 1 is the maximum; inactive = score below 0.9.

Key:
Conditions in all cases: mRNA level, 48 h; actives raise or lower the signal
[1] = read-out: catalase (CAT), CAT (gene 847); assay: LTEA_HepaRG_CAT: Life Technologies and Expression Analysis (LTEA) Assay for catalase (CAT) using HepaRG (AID 2283452)
Outline: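 HepaRG cells in serum-free induction medium, 0.5% DMSO vehicle, exposed 48 h in duplicate over 8 half-log concentrations from 100 uM. CAT mRNA measured by qRT-PCR, normalized to ACTB, GAPDH, POLR2A; bidirectional fit versus DMSO.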

[2] = read-out: flavin-containing dimethylaniline monooxygenases 3 (FMO3), FMO3 (gene 2328); assay: LTEA_HepaRG_FMO3: Life Technologies and Expression Analysis (LTEA) Assay for flavin-containing dimethylaniline monooxygenases 3 (FMO3) using HepaRG (AID 2283453)
Outline: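 Differentiated HepaRG cells in serum-free induction medium, exposed 48 h in duplicate to 8 half-log concentrations up to 100 uM in 0.5% DMSO. FMO3 mRNA by qRT-PCR, normalized to ACTB, GAPDH, POLR2A; bidirectional fit vs DMSO.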

[3] = read-out: Cytochrome P450 (CYP1A1), CYP1A1 (gene 1543); assay: LTEA_HepaRG_CYP1A1: Life Technologies and Expression Analysis (LTEA) Assay for Cytochrome P450 (CYP1A1) using HepaRG (AID 2283454)
Outline: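 CYP1A1 transcript levels measured by Fluidigm qRT-PCR against three housekeeping genes, 48 h after chemical dosing of human HepaRG cells (highest concentration 100 uM, half-log steps, 0.5% DMSO vehicle). Gain or loss of signal fitted relative to DMSO.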

[4] = read-out: CFLAR gene, CFLAR (gene 8837); assay: LTEA_HepaRG_CFLAR: Life Technologies and Expression Analysis (LTEA) Assay for CFLAR gene using HepaRG (AID 2283455)
Outline: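 Differentiated HepaRG cells in serum-free induction medium were exposed 48 h in duplicate to eight half-log concentrations up to 100 uM in 0.5% DMSO; mRNA measured by TaqMan qRT-PCR, normalized to ACTB, GAPDH, POLR2A; bidirectional fitting versus DMSO.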

[5] = read-out: Forkhead box O1 (FOXO1), FOXO1 (gene 2308); assay: LTEA_HepaRG_FOXO1: Life Technologies and Expression Analysis (LTEA) Assay for Forkhead box O1 (FOXO1) using HepaRG (AID 2283456)
Outline: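 Differentiated HepaRG cells, in serum-free induction medium with 0.5% DMSO, exposed 48 h in duplicate to 8-point half-log series from 100 uM. FOXO1 mRNA measured by TaqMan qRT-PCR, normalized to ACTB, GAPDH, POLR2A; bidirectional fit versus DMSO.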

[6] = read-out: growth arrest and DNA damage 45 (GADD45A), GADD45A (gene 1647); assay: LTEA_HepaRG_GADD45A: Life Technologies and Expression Analysis (LTEA) Assay for growth arrest and DNA damage 45 (GADD45A) using HepaRG (AID 2283458)
Outline: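 Differentiated HepaRG cells exposed 48 h in serum-free induction medium to 8 concentrations, top 100 uM in half-log steps, 0.5% DMSO. GADD45A mRNA quantified by qRT-PCR, normalized to ACTB, GAPDH and POLR2A; bidirectional fit versus DMSO.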

[7] = read-out: Forkhead box O3 (FOXO3), FOXO3 (gene 2309); assay: LTEA_HepaRG_FOXO3: Life Technologies and Expression Analysis (LTEA) Assay for Forkhead box O3 (FOXO3) using HepaRG (AID 2283459)
Outline: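 Differentiated human HepaRG cells, 48 h post-plating, exposed in duplicate for 48 h in serum-free induction medium; 8-point half-log series from 100 uM in 0.5% DMSO. FOXO3 mRNA by TaqMan qRT-PCR, normalized to ACTB/GAPDH/POLR2A; bidirectional fit versus DMSO.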

[8] = read-out: ABC Transporter (ABCB1), ABCB1 (gene 5243); assay: LTEA_HepaRG_ABCB1: Life Technologies and Expression Analysis (LTEA) Assay for ABC Transporter (ABCB1) using HepaRG (AID 2283460)
Outline: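 HepaRG cells exposed in duplicate for 48 h in serum-free induction medium to eight half-log concentrations up to 100 uM in 0.5% DMSO. ABCB1 mRNA quantified by qRT-PCR, normalised to ACTB, GAPDH and POLR2A; fitted bidirectionally versus DMSO.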

[9] = read-out: growth arrest and DNA damage 45 (GADD45B), GADD45B (gene 4616); assay: LTEA_HepaRG_GADD45B: Life Technologies and Expression Analysis (LTEA) Assay for growth arrest and DNA damage 45 (GADD45B) using HepaRG (AID 2283461)
Outline: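 Transcript level quantified by Fluidigm TaqMan qRT-PCR with three housekeeping genes for normalization, analyzed for up- or down-regulation against 0.5% DMSO. HepaRG cultures dosed 48 h at eight half-log concentrations up to 100 uM, duplicates.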

[10] = read-out: ABC Transporter (ABCC3), ABCC3 (gene 8714); assay: LTEA_HepaRG_ABCC3: Life Technologies and Expression Analysis (LTEA) Assay for ABC Transporter (ABCC3) using HepaRG (AID 2283462)
Outline: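 Transcript level by TaqMan qRT-PCR, normalised to three housekeeping genes, fitted in both directions relative to vehicle. Chemicals tested in duplicate at eight half-log concentrations up to 100 uM for 48 h on HepaRG cells (0.5% DMSO).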

[11] = read-out: ABC Transporter (ABCB11), ABCB11 (gene 8647); assay: LTEA_HepaRG_ABCB11: Life Technologies and Expression Analysis (LTEA) Assay for ABC Transporter (ABCB11) using HepaRG (AID 2283463)
Outline: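 Differentiated human HepaRG cells in serum-free induction medium, dosed in duplicate for 48 h. Eight-point half-log series from 100 uM in 0.5% DMSO; ABCB11 mRNA by qRT-PCR, normalized to ACTB, GAPDH, POLR2A, fitted bidirectionally versus DMSO.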

[12] = read-out: ABC Transporter (ABCC2), ABCC2 (gene 1244); assay: LTEA_HepaRG_ABCC2: Life Technologies and Expression Analysis (LTEA) Assay for ABC Transporter (ABCC2) using HepaRG (AID 2283464)
Outline: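 Endpoint is ABCC2 transcript level from qRT-PCR, normalized to three housekeeping genes and fitted bidirectionally relative to DMSO. Human HepaRG cells received test chemical for 48 h at up to 100 uM (8 points, half-log steps, 0.5% DMSO), duplicate wells.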

[13] = read-out: Broad substrate specificity ATP-binding cassette transporter ABCG2 (Homo sapiens) (UniProt Q9UNQ0); assay: LTEA_HepaRG_ABCG2: Life Technologies and Expression Analysis (LTEA) Assay for ABC Transporter (ABCG2) using HepaRG (AID 2283465)
Outline: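 Differentiated HepaRG cells were exposed for 48 h in serum-free induction medium to 8 half-log concentrations, top 100 uM, in 0.5% DMSO. ABCG2 mRNA was measured by qRT-PCR, normalized to ACTB, GAPDH and POLR2A, with bidirectional fitting versus DMSO.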

[14] = read-out: ATP-citrate lyase (ACLY), ACLY (gene 47); assay: LTEA_HepaRG_ACLY: Life Technologies and Expression Analysis (LTEA) Assay for ATP-citrate lyase (ACLY) using HepaRG (AID 2283466)
Outline: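 Differentiated HepaRG cells exposed 48 h in serum-free induction medium to eight half-log concentrations up to 100 uM in 0.5% DMSO, duplicates. Transcript measured by Fluidigm TaqMan qRT-PCR, normalized to ACTB, GAPDH, POLR2A; bidirectional fit versus DMSO.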

[15] = read-out: Peroxisomal acyl-coenzyme A oxidase 1 (ACOX1) gene, ACOX1 (gene 51); assay: LTEA_HepaRG_ACOX1: Life Technologies and Expression Analysis (LTEA) Assay for Peroxisomal acyl-coenzyme A oxidase 1 (ACOX1) gene using HepaRG (AID 2283467)
Outline: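 HepaRG cells, plated 48 h then switched to serum-free induction medium, were exposed in duplicate for 48 h to 8-point half-log concentrations up to 100 uM in 0.5% DMSO. ACOX1 mRNA was measured by qRT-PCR, normalized to ACTB/GAPDH/POLR2A, and fitted bidirectionally versus DMSO.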

[16] = read-out: Alkaline Phosphatase, Placental (ALPP) gene, ALPP (gene 250); assay: LTEA_HepaRG_ALPP: Life Technologies and Expression Analysis (LTEA) Assay for Alkaline Phosphatase, Placental (ALPP) gene using HepaRG (AID 2283468)
Outline: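 ALPP transcript level, measured by qRT-PCR and normalized to three housekeeping genes (ACTB, GAPDH, POLR2A), after 48 h dosing of differentiated HepaRG in serum-free induction medium. Top concentration 100 uM with half-log dilutions (8 points, 0.5% DMSO, duplicates); bidirectional fitting relative to DMSO.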

[17] = read-out: Bcl-2 (BAD) gene, BAD (gene 572); assay: LTEA_HepaRG_BAD: Life Technologies and Expression Analysis (LTEA) Assay for Bcl-2 (BAD) gene using HepaRG (AID 2283469)
Outline: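 Differentiated HepaRG cells were exposed in duplicate in 0.5% DMSO for 48 h to eight-point half-log concentrations up to 100 uM. BAD mRNA was measured by Fluidigm TaqMan qRT-PCR, normalized to ACTB, GAPDH and POLR2A, and fitted bidirectionally against DMSO.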

[18] = read-out: Bcl-2 (BAX) gene, BAX (gene 581); assay: LTEA_HepaRG_BAX: Life Technologies and Expression Analysis (LTEA) Assay for Bcl-2 (BAX) gene using HepaRG (AID 2283470)
Outline: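 Differentiated HepaRG cells exposed 48 h in serum-free induction medium, eight half-log concentrations from 100 uM, in duplicate, 0.5% DMSO vehicle. BAX mRNA by TaqMan qRT-PCR, normalised to ACTB, GAPDH and POLR2A.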

[19] = read-out: adenosine kinase (ADK) gene, ADK (gene 132); assay: LTEA_HepaRG_ADK: Life Technologies and Expression Analysis (LTEA) Assay for adenosine kinase (ADK) gene using HepaRG (AID 2283471)
Outline: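 Read-out is ADK transcript level measured by qRT-PCR and normalised to three housekeeping genes. Cells are human HepaRG, dosed for 48 h at up to 100 uM in 0.5% DMSO. Gain or loss of signal is fitted against DMSO controls.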

Measured: AC50

Broad substrate specificity ATP-binding cassette transporter ABCG2 (Homo sapiens), sequence (Q9UNQ0 whole entry, looked up): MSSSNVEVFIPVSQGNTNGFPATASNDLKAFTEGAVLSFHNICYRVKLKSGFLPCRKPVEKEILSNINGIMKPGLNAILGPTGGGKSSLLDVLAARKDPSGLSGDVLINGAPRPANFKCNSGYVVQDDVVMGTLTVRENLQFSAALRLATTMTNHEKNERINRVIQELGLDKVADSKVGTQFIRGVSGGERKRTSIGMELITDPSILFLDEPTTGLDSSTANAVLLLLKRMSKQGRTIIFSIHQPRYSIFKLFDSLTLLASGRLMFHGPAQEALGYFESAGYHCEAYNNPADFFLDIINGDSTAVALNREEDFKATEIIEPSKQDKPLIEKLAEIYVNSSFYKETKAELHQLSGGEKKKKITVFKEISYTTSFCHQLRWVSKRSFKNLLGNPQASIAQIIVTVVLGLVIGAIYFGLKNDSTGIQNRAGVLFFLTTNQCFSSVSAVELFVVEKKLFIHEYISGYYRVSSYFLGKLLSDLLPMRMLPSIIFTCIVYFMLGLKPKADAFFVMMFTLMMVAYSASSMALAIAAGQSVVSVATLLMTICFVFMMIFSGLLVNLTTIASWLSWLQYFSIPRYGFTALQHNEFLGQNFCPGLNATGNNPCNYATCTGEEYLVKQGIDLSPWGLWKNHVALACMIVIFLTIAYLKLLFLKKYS

[As]#[In]
inactive: all assays above

c1ccc(NNc2ccccc2)cc1
active: [3] 31.6 µM | [9] 50 µM
inactive: all other assays above

CC(C)(OOC(C)(C)c1ccccc1)c1ccccc1
active: [3] 50 µM | [9] 50 µM | [12] 50 µM
inactive: all other assays above

CCCCC(CC)COC(=O)c1ccc(C(=O)OCC(CC)CCCC)c(C(=O)OCC(CC)CCCC)c1 (stereo not drawn)
active: [3] 50 µM
inactive: all other assays above

Clc1ccc(C(c2ccc(Cl)cc2)C(Cl)(Cl)Cl)cc1
active: [2] 88.4 µM | [3] 9.54 µM | [8] 50 µM | [12] 4.19 µM | [13] 0.788 µM
inactive: all other assays above

Nc1cc(Cl)cc(C(=O)O)c1Cl
active: [3] 63.4 µM
inactive: all other assays above

Cn1cc(-c2ccccc2)c(=O)c(-c2cccc(C(F)(F)F)c2)c1
active: [3] 32.6 µM | [4] 9.92 µM | [8] 7.25 µM | [12] 5.1 µM | [13] 10.6 µM | [16] 50 µM
inactive: all other assays above
